# A selection: hits, their analogues and other compounds. The true share with any hit is near 6.6%.
# MCF10A rerep – DNA re-replication induction in MCF 10a cells | MCF 10A DNA re-replication, Hoechst nuclear intensity, 48 h | Potency, µM (highest dose often 46.1 µM), inactives show at the highest dose activity, positive = re-replication, most hits filed as activators | actives 2.9% (n = 350,000) | AID 624296; also: % of control where 0% means no effect; nearly all actives have a fitted effect of over 50% in size
# KB-V1 cytotox – kills drug-selected multidrug resistant KB-V1 cells; KB-V1 MDR cells viability, CellTiter-Glo, 72 h; actives 3.4% (n = 400,000); Potency, µM (series often up to 46.1 µM), most hits filed as cytotoxic; also: % is scaled to controls: 0 for no effect and ±100 for the full control effect; nearly all actives have a fitted effect of over 60% in size
#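 Compound-treated KB-V1 multidrug-resistant cells, 72 h, 37 degrees C; viability by CellTiter-Glo. Fitted qHTS curves give the values.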
# KB-3-1 cytotox – kills parental KB-3-1 adenocarcinoma cells. KB-3-1 viability, CellTiter-Glo ATP luminescence, 72 h. Potency, µM (doses to about 46.1 µM), most hits filed as cytotoxic. actives 1.4% (n = 400,000); also: % is scaled to controls: 0 for no effect and ±100 for the full control effect; nearly all actives have a fitted effect of over 60% in size
#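 Cytotoxicity measured as CellTiter-Glo luminescence after 72 h at 37 C. Compound titrations were pinned onto drug-naive KB-3-1 parental adenocarcinoma cells grown in DMEM with 10% FBS, and normalized data fitted to concentration-response curves.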
# RGS4 inh – inhibitors of human regulator of G protein signaling 4; Transcreener GDP fluorescence polarization, RGS4-accelerated GTP hydrolysis; Potency, µM (highest dose often 114 µM), without a hit: at the highest dose activity change, negative = inhibition, actives largely listed as inhibitors; actives 0.039% (n = 390,000); AID 504845; also: % is scaled to controls: 0 for no effect and ±100 for the full control effect; nearly all actives have a fitted effect of over 75% in size
# Target sequence (P49798 whole entry, looked up): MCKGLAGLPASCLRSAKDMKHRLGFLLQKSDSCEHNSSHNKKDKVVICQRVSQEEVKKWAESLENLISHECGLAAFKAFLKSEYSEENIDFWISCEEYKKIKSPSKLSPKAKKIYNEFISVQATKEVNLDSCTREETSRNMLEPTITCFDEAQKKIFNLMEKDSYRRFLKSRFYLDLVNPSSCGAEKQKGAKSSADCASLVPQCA
#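 MLSMR compounds (23 nl, pin-transferred) preincubated 10 min at room temperature with a 500nM (2x) first reagent, then RGS4 at 900nM (2x) plus Transcreener GDP mix added; fluorescence polarization (620/688 nm) read before and after 90 min at 30 °C.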
# SW480 rereplic – inducers of DNA re-replication in SW480 colon cancer cells; SW480 DNA re-replication, Hoechst DNA content imaging, 48 h; Potency, µM (highest dose often 46.1 µM), for inactives: at the top dose re-replication activation, usual class: activators; actives 1.8% (n = 340,000); AID 624297; also: % of control where 0% means no effect; nearly all actives have a fitted effect of over 55% in size
#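 First, 250 cells per well were seeded. Next, compound or vehicle (23 nL) was pinned in, plates sat 48 hr at 37 C. Finally Hoechst was added for 40 min before fluorescence scanning.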
# TSG101-PTAP inh – blocks PTAP/TSG101 interaction to inhibit HIV-1 budding | AID 493005 | 340,000 tested, under 10 active | Potency, µM (doses to about 115 µM), for the others: at the highest dose activity change, negative = inhibition, actives largely listed as inhibitors | Fluorescence polarization, FITC-PTAP peptide / Tsg101 binding; active = well fitted inhibition curve with a large enough effect in the main read-out, with a control signal flat, not every such curve was filed as active; inconclusive = small, poorly fitted or top-dose-only effect, or effect the other way, or a change in a side signal; inactive = no such curve, though single readings can be large or run the other way; also: % of control where 0% means no effect
# Target sequence (Q99816 whole entry, looked up): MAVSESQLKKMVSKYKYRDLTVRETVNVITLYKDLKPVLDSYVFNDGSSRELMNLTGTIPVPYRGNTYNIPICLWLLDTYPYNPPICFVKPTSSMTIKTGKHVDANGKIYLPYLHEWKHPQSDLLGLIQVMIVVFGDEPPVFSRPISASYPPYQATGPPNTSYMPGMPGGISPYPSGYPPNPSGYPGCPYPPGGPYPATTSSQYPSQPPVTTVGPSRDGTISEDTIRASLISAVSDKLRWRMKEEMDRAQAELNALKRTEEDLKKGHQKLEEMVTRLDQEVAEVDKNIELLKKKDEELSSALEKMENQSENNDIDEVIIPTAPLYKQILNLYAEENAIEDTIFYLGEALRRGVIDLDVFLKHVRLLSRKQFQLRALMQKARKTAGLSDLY
#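 FP read-out: FITC-PTAP peptide, 50 nM final, binding Tsg101 binding domain, 10 uM final; 20 min, r.t.; 10 mM HEPES pH 7.5, 0.15 M NaCl, 0.01% Tween 20, 3 mM EDTA, 0.1 mM TCEP.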
# * marks the source's active call; other numbers are inactive results; i = inactive; ? = inconclusive; . = no result shown; [ ] = dose if it differs, or a comment. Unless noted, calls follow the shape of the dose curve; as a rule, active = well fitted curve in the direction sought with a large enough effect; inconclusive = small, poorly fitted or top-dose-only effect, or another doubt; inactive = no such curve, though single readings can be large; an effect the other way counts as inactive or inconclusive. Potency is read from the fitted curve at half-maximal effect.
SMILES,MCF10A rerep,KB-V1 cytotox,KB-3-1 cytotox,RGS4 inh,SW480 rereplic,TSG101-PTAP inh
Cc1cc2n(n1)CCC(=O)N2Cc1ccc(C(=O)Nc2cccc(C(F)(F)F)c2)cc1,.,i,i,-21.8%,.,.
Cc1ccc(-c2ccc(C(=O)O)c(C)n2)cc1,-46.5%,i,i,-15.0%,2.31µM*,-2.3%
COc1ccccc1CNC(=O)C/C(C)=N/NC(=O)COc1ccc(C)cc1Br,-1.1%,i,23.1µM*,-9.8%,-370.4%,0.1%
CCN1C(C(=O)c2ccccc2)=C(OC(=O)c2ccc(Cl)cc2)c2ccccc2S1(=O)=O,.,.,.,-13.4%,.,.
CCOC(=O)C1=C(CS(=O)(=O)c2ccc(F)c(C)c2)NC(=O)NC1c1ccccc1OC (stereo not given),.,i,i,19.7%,.,.
Cc1oc(C)c2c(=O)cc(-c3ccc4c(c3)OCO4)cc(OC(=O)c3ccccc3Br)c12,.,i,i,-26.1%,.,.
COc1ccc(NC(=O)c2ccc(Cn3cc(Cl)cn3)cc2)cc1,-2.0%,i,i,31.2%,-0.3%,-2.0%
COc1cccc(/C=C/C(=O)c2ccc(C)c([N+](=O)[O-])c2)c1,6.51µM*,i,i,-50.4%,?,-1.0%
O=C(c1ccc2c(c1)OCO2)N1CCN(c2ccc(Cl)cc2)CC1,?,?,i,22.9%,8.3%,-4.0%
COc1ccc(Cl)cc1NC(=O)CN(c1cccc(C)c1C)S(C)(=O)=O,.,i,i,-27.6%,.,.
Cc1ccc(C)c(N2CCN(C(=O)C3CCCN(c4ncnc5c4nc4n5CCCCC4)C3)CC2)c1 (stereo not given),20.6µM*,?,?,-3.0%,26.4%,-6.2%
Cc1cc(C)c(C(=O)Nc2ccc(Br)c(C(F)(F)F)c2)c(C)c1,23.1µM*,i,?,11.3%,?,-1.2%
COc1ccccc1NC(=O)CC(=O)CSc1nnc(-c2ccc(C)cc2)n1-c1ccccc1,-1.6%,13µM*,i,-32.8%,-65.0%,-0.1%
C=CCOc1ccc(C=CC(=O)c2c(O)c(OC)c(OC)c(OC)c2OC)cc1,?,5.8µM*,?,0.9%,17.8%,-3.3%
COc1ccc(CCN2C(=O)C(Oc3ccccc3C)C2c2ccc3c(c2)OCO3)cc1OC (stereo not given),?,i,?,-26.9%,?,-2.3%
CC(=O)Nc1ccc(C2=NN(c3ccccc3)C(c3cccs3)C2)cc1 (stereo not given),?,i,i,-3.9%,11.6µM*,64.4%
Cc1ccc(-c2nc(N3CCCC(C)C3)c3ccccc3n2)cc1 (stereo not given),.,i,i,-16.9%,.,.
COc1ccc(OC)c(/C=C2\Cc3ccccc3C2=O)c1,.,i,i,.,.,.
C/C(=N\NC(=O)c1cc2c(s1)CCC(C)C2)c1ccncc1 (stereo not given),14.6µM*,?,?,-3.1%,-3.6%,-6.2%
CCc1ccc(/C=C2/Sc3ccccc3N(CC(=O)NCCCN3CCOCC3)C2=O)cc1,?,i,i,3.3%,?,-1.8%
Cc1cccc(NC(=O)c2nc[nH]c2C(=O)N[C@@H](Cc2ccccc2)C(=O)OC(C)(C)C)c1,3.66µM*,?,?,-8.2%,-8.4%,?
Clc1ccccc1-c1nc(Nc2ccccc2)nc2ccc(Br)cc12,.,i,i,13.7%,.,.
COc1ccccc1NC(=O)c1c(C)cc(C)nc1SCC(=O)Nc1ccc(C)cc1,.,i,i,10.1%,.,.
CCOc1ccc(-c2cn[nH]c2N)cc1,18.4µM*,i,i,-11.4%,?,-2.5%
CC(/C=C/c1ccccc1)=N\Nc1nc(C)cc(C)n1,-40.1%,?,i,13.2%,?,-2.9%
SMILES,MCF10A rerep,KB-V1 cytotox,KB-3-1 cytotox,RGS4 inh,SW480 rereplic,TSG101-PTAP inh
O=C(COc1ccc([N+](=O)[O-])cc1)Nc1ccc2c(c1)nc1n2CCOC1,23.1µM*,i,?,-40.4%[56.9 µM],?,-3.9%
Cc1cccc(N2CCN(c3cc(C)nc4c(-c5ccc(Cl)cc5)c(C)nn34)CC2C)c1 (stereo not given),.,.,.,2.8%,.,.
CSc1ccc(CN(C)C(=O)CNC(=O)CNS(=O)(=O)c2ccc(C)c(C)c2)cc1,4.2%,i,i,-6.4%,-22.4%,-6.4%
COc1ccc(C(=O)C(CN2CCOCC2)c2ccccc2)cc1F (stereo not given),11.6µM*,?,?,-45.7%,?,-4.3%
Cc1cccc(Cc2c(C)nc3c(-c4ccccc4)c(C)[nH]n3c2=O)c1,.,i,10.3µM*,16.4%,.,.
CN(C(=O)c1cc2c(=O)oc3ccccc3c2s1)c1ccc(F)cc1,.,i,i,26.6%,.,.
Cc1ccc2[nH]c(=O)c3cc(C(=O)NCCCN4CCC(C)CC4)sc3c2c1,.,i,i,9.0%,.,.
Cn1c(=O)n(C)c2cc(NS(=O)(=O)c3ccc4c(c3)CCCC4)ccc21,23.1µM*,9.2µM*,18.4µM*,24.0%,18.2%,0.5%
O=c1c2sc3ccccc3c2n(Cc2ccc(F)cc2)c(=O)n1Cc1ccco1,.,i,i,3.5%,.,.
O=C(Nc1nnc(-c2ccccc2SCc2ccccc2)s1)Nc1ccccc1F,1.9%,i,i,-30.7%,3.66µM*,-6.1%
Cc1ccc(-n2ncc(C(=O)NCCc3c[nH]c4ccccc34)c2C2CCN(C(=O)OC(C)(C)C)CC2)cc1C,.,?,i,12.6%,.,.
N#Cc1ccc(C(=O)Nc2ccc(Cl)c(-c3nc4cc(Cl)ccc4o3)c2)c(F)c1,.,i,i,5.7%,.,.
COc1cc(-c2noc(-c3ccc(N(C)C)c([N+](=O)[O-])c3)n2)cc(OC)c1OC,.,i,i,5.2%,.,.
C=CCn1c(CSCc2ccccc2)nnc1SCC(=O)N1CCN(c2ccccc2)CC1,-43.2%,10.3µM*,i,-26.0%,-79.4%,-2.5%
COc1ccc(C(CNC(=O)c2cccc(S(=O)(=O)NCc3ccccc3)c2)N2CCOCC2)cc1 (stereo not given),-3.8%,18.4µM*,i,-18.6%,-1.1%,-9.3%
CN1CCN(C(=O)/C(=C/c2ccccc2)c2ccccc2)CC1,0.6%,i,?,18.2%,-0.8%,-5.1%
N/C(=N\c1nc2c(c(=O)[nH]1)CCC2)Nc1cccc2ccccc12,-7.8%,?,23.1µM*,-6.6%,0.2%,-1.8%
